Values joined by “and” are separate entries in the source; they are usually repeats but may differ in a detail not shown here. Identical values can stand only once. Records with an inconclusive call do not appear. Active and inactive are the calls of the source. Unless noted, calls come from the whole dose curve; as a rule, active = well fitted curve in the direction sought with a large enough effect in the repeat runs; inconclusive = weak or mixed curves; inactive = no such curve, though single readings can be large; an effect the other way counts as inactive or inconclusive.
Assays:
[1] = qHTS assay for identifying genotoxic compounds that show differential cytotoxicity against isogenic chicken DT40 cell lines with known DNA damage response pathways - wild type cell line (AID 743012); note: nearly all actives have a fitted effect of over 60% in size; note: potency is the fitted concentration of half-maximal effect
Summary of the method: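 Wild-type DT40 cells (300/well) exposed to compounds for 40 hours at 37 C/5% CO2. Viability read by CellTiter-Glo luminescence after 30 min at room temperature.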

[2] = qHTS assay for identifying genotoxic compounds that show differential cytotoxicity against isogenic chicken DT40 cell lines with known DNA damage response pathways - Rev3 mutant cell line (AID 743014); note: nearly all actives have a fitted effect of over 55% in size; note: potency is the fitted concentration of half-maximal effect
[3] = qHTS assay for identifying genotoxic compounds that show differential cytotoxicity against isogenic chicken DT40 cell lines with known DNA damage response pathways - Rad54/Ku70 mutant cell line (AID 743015); note: nearly all actives have a fitted effect of over 60% in size; note: potency is the fitted concentration of half-maximal effect
[4] = qHTS assay to identify small molecule antagonists of the androgen receptor (AR) signaling pathway - cell viability counter screen (AID 743033; note: nearly all actives have a fitted effect of over 45% in size; note: potency is the fitted concentration of half-maximal effect)
[5] = qHTS assay to identify small molecule antagonists of the androgen receptor (AR) signaling pathway using the MDA cell line - cell viability counter screen (AID 743041; note: nearly all actives have a fitted effect of over 45% in size)
Summary of the method: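 Same-well cytotoxicity was assessed by CellTiter-Fluor in MDA-kb2 AR-luc cells after 16 h of compound treatment under R1881 agonism.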

[6] = qHTS assay to identify small molecule antagonists of the glucocorticoid receptor (GR) signaling pathway - cell viability counter screen (AID 720693); note: nearly all actives have a fitted effect of over 55% in size
[7] = qHTS assay to identify small molecule antagonists of the thyroid receptor (TR) signaling pathway - cell viability counter screen (AID 743064); note: nearly all actives have a fitted effect of over 50% in size
Summary of the method: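 Compounds were tested on GH3.TRE-Luc cells in the presence of T3 at 1 nM final. Following 23.5 h at 37 °C, cell viability was quantified by CellTiter-Fluor.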

[8] = molecular target: Androgen receptor (Homo sapiens) (UniProt P10275); assay: qHTS assay to identify small molecule antagonists of the androgen receptor (AR) signaling pathway (AID 743035; active = well fitted inhibition curve with a large enough effect in the signal ratio in the repeat runs, not every such curve was filed as active; the % refers to the signal ratio; note: potency is the fitted concentration of half-maximal effect)
Chain of Androgen receptor (Homo sapiens) (P10275 whole entry, looked up): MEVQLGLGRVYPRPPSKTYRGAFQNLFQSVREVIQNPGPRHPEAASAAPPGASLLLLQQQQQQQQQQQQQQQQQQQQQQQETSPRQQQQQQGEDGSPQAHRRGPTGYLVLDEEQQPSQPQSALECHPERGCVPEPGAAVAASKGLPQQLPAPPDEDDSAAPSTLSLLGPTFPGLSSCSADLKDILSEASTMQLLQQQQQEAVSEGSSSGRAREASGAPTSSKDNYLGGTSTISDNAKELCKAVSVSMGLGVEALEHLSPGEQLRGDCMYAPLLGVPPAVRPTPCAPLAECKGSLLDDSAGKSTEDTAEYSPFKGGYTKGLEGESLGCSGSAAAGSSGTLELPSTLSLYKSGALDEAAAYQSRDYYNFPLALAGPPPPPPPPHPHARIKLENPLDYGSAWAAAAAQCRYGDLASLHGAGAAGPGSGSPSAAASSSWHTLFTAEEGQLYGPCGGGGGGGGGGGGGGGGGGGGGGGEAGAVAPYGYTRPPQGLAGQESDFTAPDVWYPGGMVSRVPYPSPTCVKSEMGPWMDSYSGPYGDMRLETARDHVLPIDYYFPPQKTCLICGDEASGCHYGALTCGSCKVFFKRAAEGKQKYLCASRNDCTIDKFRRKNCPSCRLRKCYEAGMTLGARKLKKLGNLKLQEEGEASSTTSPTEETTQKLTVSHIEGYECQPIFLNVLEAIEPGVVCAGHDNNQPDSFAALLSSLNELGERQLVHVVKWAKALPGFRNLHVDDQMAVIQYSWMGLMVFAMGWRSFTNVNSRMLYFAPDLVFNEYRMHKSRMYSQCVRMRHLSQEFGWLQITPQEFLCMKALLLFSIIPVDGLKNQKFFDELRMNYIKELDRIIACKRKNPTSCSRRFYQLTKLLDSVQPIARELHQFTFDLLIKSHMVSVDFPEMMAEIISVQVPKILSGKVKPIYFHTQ
Summary of the method: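 HEK293 cells stably carrying UAS-beta-lactamase reporter, 2,000/well, given compounds plus R1881 agonist and incubated 16 h at 37C. LiveBLAzer B/G FRET substrate then added for 2 h at room temperature before fluorescence reading.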

[9] = molecular target: Androgen receptor (Homo sapiens) (UniProt P10275); assay: qHTS assay to identify small molecule agonists of the androgen receptor (AR) signaling pathway using the MDA cell line (AID 743040; note: nearly all actives have a fitted effect of over 20% in size)
Summary of the method: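 Human breast carcinoma MDA-kb2 reporter cells (MMTV-luc, AR/GR elements) were treated for 16 h at 37C in 0% CO2 following a 5 h settling period. Signal was quantified by ONE-Glo luminescence.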

[10] = molecular target: Androgen receptor (Homo sapiens) (UniProt P10275); assay: qHTS assay to identify small molecule antagonists of the androgen receptor (AR) signaling pathway using the MDA cell line (AID 743042; note: nearly all actives have a fitted effect of over 55% in size; note: potency is the fitted concentration of half-maximal effect)
Summary of the method: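 MDA-kb2 breast carcinoma cells carrying MMTV-luciferase (AR/GR responsive) were co-treated with compounds and the agonist R1881 for 16 h at 37C. Inhibition read as ONE-Glo luminescence; CellTiter-Fluor fluorescence measured in parallel for cytotoxicity.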

Measured: Potency

CC(C)C[C@H]1C(=O)N2CCC[C@H]2[C@]2(O)O[C@](NC(=O)[C@@H]3C=C4c5cccc6[nH]c(Br)c(c56)C[C@H]4N(C)C3)(C(C)C)C(=O)N12
active: [1] 5.31 µM and 11.6 µM | [2] 10.6 µM and 7.34 µM | [3] 7.5 µM and 10.4 µM
inactive: [4] | [5]

CCOc1ccc(O)cc1
active: [2] 54.5 µM
inactive: [6] | [4] | [5] | [7]

Cc1cc(C(=O)O)ccc1[N+](=O)[O-]
inactive: [1] | [3] | [4] | [5] | [7]

CN1CCC(=C2c3ccccc3Sc3ccccc32)CC1
active: [1] 5.31 µM | [3] 8.41 µM | [4] 23.9 µM | [8] 26.8 µM | [10] 29.8 µM
inactive: [9]

CCOC(=O)Cc1cccc2ccccc12
inactive: [6] | [3] | [4] | [5] | [7]

CCCCCCCCCCCC(=O)OC[C@@H](O)[C@H]1OC[C@H](OCCO)[C@H]1OCCO
inactive: [6] | [5]
active: [2] 53.2 µM

COc1ccnc(CS(=O)c2nc3ccc(OC(F)F)cc3[nH]2)c1OC (stereo not given)
inactive: [6] | [4] | [5]

C=C1C(=C/C=C2\CCC[C@]3(C)[C@@H]([C@H](C)/C=C/[C@@H](O)C4CC4)CC[C@@H]23)C[C@@H](O)C[C@@H]1O
active: [1] 11.9 µM | [2] 11.9 µM | [3] 13.3 µM | [10] 26.6 µM
inactive: [4] | [9]

CCCCCCCCCCCCN1CCCCCC1=O
inactive: [6] | [4] | [5] | [7]

c1cc(CCCc2ccncc2)ccn1
inactive: [6] | [4] | [5] | [7]

CCC(Cl)CCC(Cl)C(Cl)CC(Cl)C(Cl)C(Cl)CCl (stereo not given)
inactive: [6] | [3] | [4] | [7]

CCCCCCCCCCCCCCCCCCOS(=O)(=O)O
inactive: [3] | [4] | [5]

CC(C)(O)c1ccc(CNC(=O)c2cccnc2Oc2ccc(F)cc2)cc1
inactive: [6] | [5] | [7]

COC(C)OC
inactive: [1] | [3] | [4] | [5] | [7]

CC1=CC=C(C(C)C)CC1
inactive: [6] | [2] | [4] | [5] | [7]

O=S(c1cc(Cl)cc(Cl)c1O)c1cc(Cl)cc(Cl)c1O
inactive: [4] | [9] | [5] | [10]
